Data from the GenesisPotency data set.
The campaign covered roughly 1,300 compounds. About 35 (3%) were called active. Inconclusive results (about 48%) are left out. The call rests on the fitted dose curve; in most records, active means well fitted inhibition curve with a large enough effect; inconclusive means small, poorly fitted or top-dose-only effect, or effect the other way; inactive means flat fitted curve, though single readings scatter. Only a selection was taken, and actives are over-represented in it overall.

biological target: T1, ATP-dependent 6-phosphofructokinase, Trypanosoma brucei brucei (UniProt O15648); assay: qHTS Validation Assay to Find Inhibitors of T. brucei phosphofructokinase (AID 485368)
T1 sequence (whole entry): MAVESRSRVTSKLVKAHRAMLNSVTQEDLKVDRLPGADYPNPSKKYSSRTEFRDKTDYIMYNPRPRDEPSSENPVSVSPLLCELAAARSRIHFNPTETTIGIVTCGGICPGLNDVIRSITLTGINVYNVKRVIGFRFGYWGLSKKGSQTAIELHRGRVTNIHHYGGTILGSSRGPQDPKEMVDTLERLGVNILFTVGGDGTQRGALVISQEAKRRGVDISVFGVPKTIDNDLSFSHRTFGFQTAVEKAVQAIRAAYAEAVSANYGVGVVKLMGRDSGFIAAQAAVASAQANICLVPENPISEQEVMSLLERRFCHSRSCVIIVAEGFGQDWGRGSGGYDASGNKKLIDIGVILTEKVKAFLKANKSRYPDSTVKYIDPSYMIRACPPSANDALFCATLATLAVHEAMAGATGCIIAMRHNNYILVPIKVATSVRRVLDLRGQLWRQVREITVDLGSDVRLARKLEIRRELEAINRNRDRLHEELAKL

SMILES	outcome
N.N.[Cl][Pt][Cl]	active
